SMARCA2 activ: SMARCA2 function activation, primary screen. MG213 cells, MMTV-luciferase reporter, dexamethasone, overnight. activation, % at 9.1 µM. 370,000 tested, 1% active; in the data active means activation above about 7.8%;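 further: 0% = vehicle wells and 100% = reference activator wells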
hgDAF12 agonist: hgDAF-12 agonism, primary luciferase screen | activation, % at 6.8 µM | HEK293 GAL4-hgDAF12 UAS-luciferase reporter, agonist luminescence; normalized to butyrate control | 370,000 tested, 1.8% active;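 active means activation above a cutoff set at the mean of all screened compounds plus 3 SD, cut at about 10% in these data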;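 further: 0% = DMSO wells and 100% = sodium butyrate wells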
DAX1 inh: DAX1 (NR0B1) inhibition, primary screen. HEK293T StAR-luciferase reporter, SF-1/DAX-1 repression relief. inhibition, % at 6.8 µM. 370,000 tested, 1.1% active;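 active means inhibition above the mean over all tested compounds plus 3 SD, cut at about 3.6% in these data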;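 further: 0% = DAX-1 cells with DMSO and 100% = cells lacking DAX-1 with DMSO; higher inhibition means more luminescence from relief of DAX-1 repression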
ssDAF-12 act: activators of S. stercoralis DAF-12 nuclear receptor; 370,000 tested, 1% active; HEK293 ssDAF-12/GRIP1 lit1-tk-luc reporter, luminescence; % of 3 µM dafachronic acid response; activation, % at 6.8 µM;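 active means activation above the mean over all tested compounds plus 3 SD, cut at about 0.9% in these data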;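 further: 0% = DMSO-only wells and 100% = 3 µM delta7-dafachronic acid wells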
hcDAF-12 act: activates DAF-12 receptor from parasite H. contortus; HEK293 hcDAF-12 lit1-tk-luc reporter, luminescence; 0% DMSO, 100% Δ7-dafachronic acid; activation, % at 6.8 µM; 370,000 tested, 1.4% active; AID 652067;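 active means activation above the mean of all tested compounds plus 3 SD, cut at about 5.5% in these data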;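 further: 100% = response to 3 µM Δ7-dafachronic acid high control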
DAX1 conf: confirmation of human DAX1 (NR0B1) inhibitors; shares compounds with DAX1 inh; HEK293T StAR-promoter luciferase reporter, SF-1/DAX-1 repression; inhibition, % at 6.8 µM; 2,400 tested, 87% active;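 active means inhibition above the average of every tested compound plus 3 SD, cut at about 3.8% in these data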;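 further: 0% = DAX-1 cells with DMSO and 100% = no DAX-1 control cells with DMSO; active compounds raise luminescence by relieving repression of the StAR reporter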
SF1 AF2mut Luc: counter-screen for DAX1 inhibitors: nonselective inhibitors with SF-1 AF2 mutant. shares compounds with DAX1 inh. HEK293 StAR-luciferase, luminescence. inhibition, % at 6.8 µM. 2,400 tested, 78% active. AID 652136;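 active means inhibition above the mean of all tested compounds plus 3 SD, cut at about 3% in these data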;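 further: 0% = DAX-1 transfected cells with DMSO and 100% = cells without DAX-1 with DMSO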
LXR ag: LXR-beta agonism as hcDAF-12 counter-screen. shares compounds with hcDAF-12 act. HEK293 Gal4-LXR tk-luc reporter, luminescence, 24 h; normalized: DMSO 0%, positive control 100%. activation, % at 6.8 µM. 3,400 tested, under 10 active;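 active means mean percent activation of the reporter above a cutoff set as the average over tested compounds plus their standard deviation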
Target sequence (P55055 whole entry, looked up, the tested form may be a part): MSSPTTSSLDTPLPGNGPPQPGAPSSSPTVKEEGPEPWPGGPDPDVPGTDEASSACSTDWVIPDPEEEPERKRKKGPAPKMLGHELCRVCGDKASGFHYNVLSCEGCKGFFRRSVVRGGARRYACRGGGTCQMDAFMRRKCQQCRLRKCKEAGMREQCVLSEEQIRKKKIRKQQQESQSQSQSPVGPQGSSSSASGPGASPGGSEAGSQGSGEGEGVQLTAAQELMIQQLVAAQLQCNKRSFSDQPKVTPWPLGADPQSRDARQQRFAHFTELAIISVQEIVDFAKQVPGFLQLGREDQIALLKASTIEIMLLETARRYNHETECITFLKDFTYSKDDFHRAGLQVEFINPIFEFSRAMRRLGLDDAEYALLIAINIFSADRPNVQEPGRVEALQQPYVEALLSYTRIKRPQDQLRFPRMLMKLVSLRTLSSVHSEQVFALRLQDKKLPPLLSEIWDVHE
hcDAF12 conf: hcDAF-12 agonism, confirmation assay; shares compounds with hcDAF-12 act; HEK293 hcDAF-12 lit1-tk-luc reporter, luminescence; % of Δ7-dafachronic acid response; activation, % at 6.8 µM; 3,400 tested, 61% active; AID 743032;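 active means mean activation across triplicate tests above the threshold derived from the earlier primary screen, cut at about 5.5% in these data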;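 further: 0% = DMSO only wells and 100% = 3 µM Δ7-dafachronic acid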
hgDAF12 ag: confirmation of H. glycines DAF-12 agonists | shares compounds with hgDAF12 agonist | HEK293 GAL4-hgDAF12 luciferase reporter, agonist mode; percent of butyrate response | activation, % at 6.8 µM | 3,300 tested, 80% active;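 active means mean activation over triplicate wells above the hit cutoff derived from the earlier primary screen, cut at about 11% in these data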;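 further: 0% = DMSO low control and 100% = 2 mM sodium butyrate high control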
LXR ag 2: LXR-beta agonism as DAF-12 counter-screen; shares compounds with hgDAF12 agonist; HEK293 Gal4-LXR luciferase reporter, 24 h; 3,300 tested, under 10 active; activation, % at 6.8 µM;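 active means mean activation of the triplicate above a set limit carried over from the primary screen, none filed active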
Starred values were filed as active, the others as inactive; nt = not tested or not shown. Shown are actives, neighbours in structure and some others; about 4.2% of the full set was active somewhere.

SMILES	SMARCA2 activ	hgDAF12 agonist	DAX1 inh	ssDAF-12 act	hcDAF-12 act	DAX1 conf	SF1 AF2mut Luc	LXR ag	hcDAF12 conf	hgDAF12 ag	LXR ag 2
c1ccc2sc(-c3ccncc3)nc2c1	5.9	4.6	0.8	-0.8	0.3	nt	nt	nt	nt	nt	nt
c1ccc2c(C3=NNC(=NC4CC4)SC3)c[nH]c2c1	3.9	20.4*	7.0*	2.1*	14.2*	18.8*	7.1*	1.8	7.6*	12.7*	0.9
Cc1noc(C)c1C(=O)Nc1nc2ccc(F)cc2s1	6.2	14.3*	8.9*	0.6	7.0*	9.8*	5.3*	1.5	5.8*	14.2*	0.8
Oc1ccc(-c2nnc(-c3ccc(O)cc3)nn2)cc1	5.4	15.0*	5.5*	0.8	6.5*	13.1*	8.4*	nt	nt	21.1*	1.1
CC(C)Cn1c(-c2cccs2)nc2ccccc21	1.1	1.9	-0.5	-0.6	-0.5	nt	nt	nt	nt	nt	nt
CCN(Cc1ccccc1)c1ccc(/C=C(\C#N)c2ccccn2)cc1	0.3	27.0*	5.1*	2.1*	9.3*	3.7*	5.7*	0.9	3.7	12.7*	0.6
CCCCCN(C(=O)CCc1cn(CCCCC)c2ccccc12)c1ccc(N(C)c2ccccn2)cc1	-3.5	-0.2	0.7	-0.3	0.5	nt	nt	nt	nt	nt	nt
O=C(Nc1ccc(N2CCN(C(=O)c3ccccc3)CC2)cc1)c1ccc([N+](=O)[O-])o1	-4.8	-7.3	-3.5	-1.9	-3.2	nt	nt	nt	nt	nt	nt
CC(=O)Nc1c(-c2ccc(C(F)(F)F)cc2)nc2ncccn12	1.3	1.5	-0.5	-0.4	0.2	nt	nt	nt	nt	nt	nt
C=CCn1c(COc2ccc(Cl)cc2)nnc1SCC(=O)c1ccccc1	-3.9	-1.2	-0.8	-2.6	-1.1	nt	nt	nt	nt	nt	nt
CC(=O)c1ccc(N=Nc2ccc(C)cc2)cc1	4.2	15.1*	6.6*	-0.2	6.4*	9.5*	2.7	nt	nt	7.6	1.0
O=C(Nc1ccc(F)cc1F)c1ccccc1-c1ccccc1	4.8	3.0	-0.2	-1.4	-1.2	nt	nt	nt	nt	nt	nt
CN(C)[C@@H]1CCN(c2ccc3c(c2)O[C@H]2CCN(C2)S3(=O)=O)C1	3.7	8.0	-0.8	0.2	0.1	nt	nt	nt	nt	nt	nt
Fc1cccc(Cc2c(-c3ccc(Cl)cc3)nc3ccc(Br)cn23)c1	1.6	17.6*	4.7*	-0.5	4.0	1.8	1.1	nt	nt	1.0	0.1
N#C/C(=N\Nc1ccc(F)cc1)C(=N)N1CCCCC1	7.8*	18.2*	6.0*	0.9*	8.1*	17.8*	7.1*	1.4	4.7	17.9*	0.8
C/C(=N\NC(=O)c1ccc(Cn2cc(Br)cn2)o1)c1cccc(NC(=O)C(C)(C)C)c1	2.8	3.5	0.0	-0.6	-0.5	nt	nt	nt	nt	nt	nt
Cc1ccccc1CN1CCCCC(NC(=O)c2ccc3ccccc3c2)C1=O (stereo unspecified)	-3.2	-4.0	-2.1	-1.3	-4.9	nt	nt	nt	nt	nt	nt
Clc1ccc(CSc2nc3ccncc3[nH]2)cc1	3.8	18.6*	8.4*	0.7	5.9*	12.0*	5.9*	nt	nt	19.4*	0.9
COc1ccc2c(c1)CCC/C2=N\NC(=O)c1ccoc1C	3.7	24.9*	4.6*	1.2*	7.6*	5.0*	1.3	-0.1	0.2	4.6	0.1
Cn1nnnc1SCC(=O)Nc1ccc2c(c1)OCCO2	5.8	14.9*	6.5*	0.2	3.1	8.2*	2.6	nt	nt	13.7*	0.7
O=C(Nc1ccc(N2CCCCC2)cc1)c1ccccc1	3.2	14.7*	7.3*	-0.1	7.2*	17.3*	6.7*	1.5	5.0	16.6*	0.8
O=C(c1ccccc1)c1ccc(N2CCOCC2)cc1	0.5	15.1*	6.6*	-0.2	4.0	7.1*	4.6*	nt	nt	15.9*	0.8
COc1cccc(Cn2cc(COC(=O)N3CCOCC3)nn2)c1	-1.3	-0.6	0.8	-1.0	-3.2	nt	nt	nt	nt	nt	nt
CCC(=O)NC(=S)Nc1cccc(NC(=O)c2ccc(Cl)cc2Cl)c1	1.9	2.5	-0.5	-1.4	-1.9	nt	nt	nt	nt	nt	nt
Cc1csc(NC(=O)c2ccc(C)c([N+](=O)[O-])c2)n1	1.4	14.5*	5.9*	0.8	11.6*	7.7*	4.7*	1.6	10.1*	17.6*	0.9
SMILES	SMARCA2 activ	hgDAF12 agonist	DAX1 inh	ssDAF-12 act	hcDAF-12 act	DAX1 conf	SF1 AF2mut Luc	LXR ag	hcDAF12 conf	hgDAF12 ag	LXR ag 2
O=C(N/N=C/c1ccc[nH]1)c1ccc(O)cc1	-4.3	2.5	0.3	-1.3	0.7	nt	nt	nt	nt	nt	nt
O=C(Nc1ccc(Cl)cn1)c1cc2ccccc2o1	2.1	14.3*	4.8*	2.7*	13.5*	14.3*	6.8*	1.4	15.7*	19.7*	1.1
Cc1cc2ccccn2c1C(=O)c1ccc(Cl)cc1	3.1	2.0	-0.5	-1.5	-2.3	nt	nt	nt	nt	nt	nt
CC(=O)Nc1ccc(C(=O)OCCCOC(=O)c2ccc(NC(C)=O)cc2)cc1	-2.4	1.8	-0.4	-1.1	1.5	nt	nt	nt	nt	nt	nt
Cc1cc(O)c(-c2cc(C(=O)Nc3cccnc3)[nH]n2)cc1C	5.6	19.6*	4.8*	0.7	6.3*	15.9*	7.0*	nt	nt	15.9*	0.8
O=c1cc(CN2CCCC2)c2ccccc2o1	0.8	-1.8	-0.3	-0.5	-0.2	nt	nt	nt	nt	nt	nt
O=C(/C=C/c1ccc([N+](=O)[O-])cc1)Nc1ncc([N+](=O)[O-])s1	1.1	26.9*	7.4*	0.7	11.7*	-5.5	-6.3	0.9	5.8*	5.6	0.7
CC(N)c1csc(NC(=O)Nc2cccc(C(F)(F)F)c2)n1 (stereo unspecified)	-4.7	-2.2	-0.6	-1.2	-0.1	nt	nt	nt	nt	nt	nt
Cc1cc(C)nc(NC(=O)c2ccc(Br)cc2)n1	-2.9	0.2	-0.3	-0.7	-1.2	nt	nt	nt	nt	nt	nt
COCCNC(=O)c1ccc2ccccc2n1	-2.6	1.8	1.3	-0.1	2.4	nt	nt	nt	nt	nt	nt
Cc1ccc(-c2cnc3cc(C)nn3c2)cc1	5.0	17.7*	9.7*	0.0	5.9*	11.2*	5.2*	nt	nt	12.0*	0.9
CCCCc1nc2cc(C(=O)N3CCCCC3CC(=O)OCC)ccc2o1 (stereo unspecified)	1.8	3.1	-0.3	-0.6	3.5	nt	nt	nt	nt	nt	nt
